Measured values: PubChem BioAssay (NCI)
The panel holds about 83,000 compounds, 20% with a hit somewhere; the sample as a whole holds those more often.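 48-hour exposure, single concentration, 96-well plates; percent growth endpoint where 0 means no net growth. Active: below 10.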

What was measured:
Test in all cases: NCI-60 one-dose screen, 48 h (100 = growth as untreated, 0 = no growth, -100 = all killed)
Conditions in all cases: 10 µM unless noted
DU-145 prostate = system: DU-145 prostate
K-562 leukemia = system: K-562 leukemia
MALME-3M melanoma = system: MALME-3M melanoma
MDA-MB-231 breast = system: MDA-MB-231 breast
RXF 393 renal = system: RXF 393 renal
SF-268 CNS = system: SF-268 CNS
SF-295 CNS = system: SF-295 CNS
SF-539 CNS = system: SF-539 CNS
UACC-257 melanoma = system: UACC-257 melanoma
M14 melanoma = system: M14 melanoma
HCT-15 colon = system: HCT-15 colon
HT29 colon = system: HT29 colon
SNB-75 CNS = system: SNB-75 CNS
SNB-19 CNS = system: SNB-19 CNS
U251 CNS = system: U251 CNS
PC-3 prostate = system: PC-3 prostate
SK-MEL-5 melanoma = system: SK-MEL-5 melanoma
UACC-62 melanoma = system: UACC-62 melanoma
LOX IMVI melanoma = system: LOX IMVI melanoma
SK-MEL-28 melanoma = system: SK-MEL-28 melanoma

Measured: growth

CNc1cc(C(=O)O)nc(NC)n1
inactive: DU-145 prostate 103% | K-562 leukemia 101% | MALME-3M melanoma 95.6% | MDA-MB-231 breast 93.1% | RXF 393 renal 96% | SF-268 CNS 100% | SF-295 CNS 100% | SF-539 CNS 94.6% | UACC-257 melanoma 94.4% | M14 melanoma 92.7% | HCT-15 colon 96.4% | HT29 colon 104% | SNB-75 CNS 90.9% | SNB-19 CNS 92.5% | U251 CNS 99.8% | PC-3 prostate 94.9% | SK-MEL-5 melanoma 96.7% | UACC-62 melanoma 97.8% | LOX IMVI melanoma 99.8% | SK-MEL-28 melanoma 92.7%

Cc1ccc(-c2cc(O)c(-c3ccc(C)cc3C)cc2O)c(C)c1
inactive: DU-145 prostate 80% | K-562 leukemia 25.8% | MALME-3M melanoma 115% | MDA-MB-231 breast 58.2% | RXF 393 renal 67.5% | SF-268 CNS 57.4% | SF-295 CNS 65.7% | SF-539 CNS 47.8% | UACC-257 melanoma 79% | M14 melanoma 66.8% | HCT-15 colon 29.5% | HT29 colon 42.3% | SNB-75 CNS 45.9% | SNB-19 CNS 71.9% | U251 CNS 38.2% | PC-3 prostate 52.1% | SK-MEL-5 melanoma 12.4% | UACC-62 melanoma 54.8% | LOX IMVI melanoma 33.4% | SK-MEL-28 melanoma 85.2%

Cn1cc(-c2nnc(-c3cn(C)c4ncc(Br)cc34)o2)c2ccccc21
inactive: DU-145 prostate 103% | K-562 leukemia 49.1% | MALME-3M melanoma 75.2% | MDA-MB-231 breast 75.3% | RXF 393 renal 70.8% | SF-268 CNS 89.1% | SF-295 CNS 89.3% | SF-539 CNS 92.1% | UACC-257 melanoma 98.5% | M14 melanoma 96.4% | HCT-15 colon 53.3% | HT29 colon 87.7% | SNB-75 CNS 65.8% | SNB-19 CNS 87.6% | U251 CNS 94.3% | PC-3 prostate 77.2% | SK-MEL-5 melanoma 80.1% | UACC-62 melanoma 70.8% | LOX IMVI melanoma 92.3% | SK-MEL-28 melanoma 91.7%

NC1=NC(=O)NC1(c1ccccc1)c1ccccc1
inactive: DU-145 prostate 99.5% | K-562 leukemia 89.5% | MALME-3M melanoma 93.3% | MDA-MB-231 breast 94% | RXF 393 renal 102% | SF-268 CNS 103% | SF-295 CNS 117% | SF-539 CNS 104% | UACC-257 melanoma 103% | M14 melanoma 98.6% | HCT-15 colon 97.5% | HT29 colon 111% | SNB-75 CNS 89.9% | SNB-19 CNS 98.9% | U251 CNS 97.4% | PC-3 prostate 94.3% | SK-MEL-5 melanoma 95.9% | UACC-62 melanoma 101% | LOX IMVI melanoma 91.3% | SK-MEL-28 melanoma 109%
